From PubChem BioAssay (NCI)
Where “and” joins values, the source holds several entries; their conditions need not be identical. Equal entries are not always repeated. About 83,000 compounds went through this panel and 20% of them were active in at least one assay; those are over-represented in the sample as a whole.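 Values shown are percent growth following 48 h exposure of cells in 96-well plates to a single concentration of compound; below 10 was considered active.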 Calls of active or inactive are those of the source.

Tested on: MDA-MB-468 breast
Assay: NCI-60 one-dose screen, 48 h (100 = growth as untreated, 0 = no growth, -100 = all killed)
Conditions: 10 µM unless noted

Row | SMILES | growth
1 | Cc1ccncc1C(=O)O | 101% (inactive)
2 | Cc1ccc(S(=O)(=O)n2cc(-c3csc(-c4cn(C)c5ncccc45)n3)c3ccccc32)cc1 | 38.6% (inactive)
3 | COc1cc(C2C3CC4CCCC[C@H]4N3[C@@]3(C(=O)Nc4cc(Cl)ccc43)C2C(=O)c2nc3ccccc3[nH]2)cc(OC)c1OC (some centres not stated) | 52.8% (inactive)
4 | COc1ccc(C(=O)CC#N)cc1 | 103% (inactive)
5 | Cc1ccc(S(=O)(=O)C2=C3C(=C(c4ccccc4)c4ccccc43)CN(S(=O)(=O)c3ccc(C)cc3)C2)cc1 | 51% (inactive)
6 | O=C(CN1C(=O)c2ccccc2S1(=O)=O)Nc1nc(-c2cc3ccccc3oc2=O)cs1 | 100% (inactive)
7 | O=c1[nH]c(-c2ccccn2)nc2sc3c(c12)CCCCCC3 | 37.8% (inactive)
8 | O=C(O)c1ccc(-n2cc(CNc3ccc(F)cc3)c(-c3ccc(C(F)(F)F)cc3)n2)cc1 | 83.2% (inactive)
9 | COCCCNc1nc(NC(=O)c2ccc(F)cc2C)cc(-c2cccnc2)n1 | 111% (inactive)
10 | O=C(C(Br)Br)C(Br)C(Br)c1ccccc1 (configuration not stated) | 9.8% (active)
11 | COc1ccc(CCN(CC(=O)N(CC(N)=O)C2CCC[C@@H]2OCc2ccccc2)C(=O)CN(C(=O)CN(CCc2ccc(Cl)cc2)C(=O)CN(C(=O)CN(C)Cc2ccccc2F)[C@H](C)C2CCCCC2)[C@H](C)C2CCCCC2)cc1OC (some centres not stated) | 14.7% (inactive)
12 | O=C(O)C1(Cc2cccc(Nc3nccs3)n2)CCC(Oc2cccc(Cl)c2F)CC1 (configuration not stated) | 33.4% (inactive)
13 | CNS(=O)(=O)Nc1nccc(Cc2c(C)c3ccc(Oc4ncccn4)cc3oc2=O)c1F | 62.9% (inactive)
14 | Cc1ccc(S(=O)(=O)OCCCOS(=O)(=O)c2ccc(C)cc2)cc1 | 100% (inactive)
15 | CC1(C)NC(=S)NC1=O | 109% (inactive)
16 | CCNC(=O)Oc1ccc(/C(=C(/C)c2ccc(Cl)cc2)c2ccc(OCCN(C)C)cc2)cc1 | 67% (inactive)
17 | COCCN(C(=O)Cc1cccs1)C(C(=O)NCc1ccc(OC)cc1)c1ccc(C(C)C)cc1 (configuration not stated) | 90.7% (inactive)
18 | CCN(CC)CC(C)Nc1ccc(C)c2sc3ccccc3c(=O)c12 (configuration not stated) | 57.7% (inactive)
19 | Cc1cc(N(CCNc2ccnc3cc(Cl)ccc23)Cc2ccc3c(c2)OCO3)nc(N2CCN(C)CC2)n1 | -59% (active)

Row | SMILES | growth
20 | CC1OC(n2c3ccccc3c3c4c(c5c6ccccc6[nH]c5c32)C(=O)N(CCN[C@H]2CCC[C@@H]2N)C4=O)CC(O)C1O (some centres not stated) | -20% (active)
21 | CC(c1ccc(-n2cccn2)cc1)c1cnc(N2CCc3ccc(C(N)=O)cc3C2)s1 (configuration not stated) | 30.1% (inactive)
22 | Cn1nnnc1-c1ccc(N)cc1 | 117% (inactive)
23 | CC1=C[C@H]2c3c(c(O)c(O)c4oc(-c5ccccc5)cc(=O)c34)[C@H](c3cc(O)c(O)c4oc(-c5ccccc5)cc(=O)c34)[C@H]2C(C)(C)C1 | 14.2% (inactive)
24 | COc1ccc(/C=N/NC(=O)Cn2c(Cc3cccc4ccccc34)nc3ccccc32)cc1 | 92.4% (inactive)
25 | COc1ccc(-c2c3c(N)c4c(nc3nc3c2c(C)nn3-c2ccccc2)CCCC4)cc1 | 70.3% (inactive)
26 | O=C(Nc1ccc2c(ccn2Cc2ccccn2)c1)c1cnccn1 | 103% (inactive)
27 | Oc1ccc(O)c(-c2ccccc2)c1 | 33.2% (inactive)
28 | CC(C)c1ccc(C(=O)OC2CCCC2)cc1 | 106% (inactive)
29 | COc1ccc(Nc2nc(SC)nc(-c3cccc([N+](=O)[O-])c3)c2C#N)cc1 | 54.7% (inactive)
30 | CCOC(=O)c1cocc1C(=O)O | 103% (inactive)
31 | O=C(/C=C\c1ccco1)/C=C/c1ccco1 | 102% (inactive)
32 | CC(=O)OCC1OC(OCC2OC(OC(C)=O)C(OC(C)=O)C(OC(C)=O)C2OC(C)=O)C(OC(C)=O)C(OC(C)=O)C1OC(C)=O (configuration not stated) | 81.3% (inactive)
33 | CN1CCN(c2ccc(-c3cc4c(Nc5ccc(F)c(Cl)c5)ncnn4c3)cc2)CC1 | 7.99% (active)
34 | Cc1ccc(NC(=O)c2ccc(CN3CCN(C)CC3)cc2)cc1Nc1nccc(-c2cccnc2)n1 | 70.9% (inactive) and 73.4% (inactive)
35 | CC1(C)N=C(N)N=C(N)N1c1cccc(CN)c1 | 84.8% (inactive)
36 | CC(=O)Oc1csc(N(C(C)=O)c2cccc(C(F)(F)F)c2)n1 | 92.1% (inactive)
37 | CC[C@]12C=CCN3CC[C@@]4(c5ccc(OC)cc5N(C)[C@H]4[C@@](O)(C(=O)OC)[C@@H]1OC(=O)CCC(=O)O[C@H]1CC[C@H]4[C@@H]5CC[C@H]6CC(=O)CC[C@]6(C)[C@H]5CC[C@]14C)[C@@H]32 | 24.8% (inactive)
